From PubChem BioAssay (NCI) come the findings set out here.

Holding throughout (assay): NCI-60 one-dose screen, 48 h (100 = growth as untreated, 0 = no growth, -100 = all killed)
Holding throughout (details): 10 µM unless noted

Experiment [1] deals with SK-MEL-2 melanoma.
Experiment [2] has as its system EKVX NSCLC.
In experiment [3] the test system is SN12C renal.
The subject of experiment [4] is UO-31 renal.
For experiment [5], the system named is TK-10 renal.
Experiment [6] has as its system ACHN renal.
The test system of experiment [7] is CAKI-1 renal.
Experiment [8] has as its system A498 renal.
For experiment [9], the system named is CCRF-CEM leukemia.
The test system of experiment [10] is MOLT-4 leukemia.
Experiment [11] concerns SR leukemia.
The test system of experiment [12] is RPMI-8226 leukemia.
Experiment [13] relates to OVCAR-8 ovarian.
For experiment [14], the system named is OVCAR-5 ovarian.
Experiment [15] has as its system OVCAR-4 ovarian.
Experiment [16] deals with SK-OV-3 ovarian.
Experiment [17] has as its system IGROV1 ovarian.
For experiment [18], the system named is OVCAR-3 ovarian.
Experiment [19] relates to HS 578T breast.
Experiment [20] has as its system NCI/ADR-RES ovarian.

About 83,000 compounds went through this panel and 20% of them were active in at least one assay; those are over-represented in the sample as a whole.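 Values shown are percent growth following 48 h exposure of cells in 96-well plates to a single concentration of compound; below 10 was considered active.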 Values without a mark were called inactive. The source made the active and inactive calls.

For `O=C1c2cccc3c(N4CCN(c5ccccc5)CC4)ccc(c23)C(=O)N1c1cccc(-c2nn(-c3ccccc3)cc2-c2nc3ccccc3s2)c1`, the growth was 106% in experiment [1]; 86.6% in experiment [2]; 103% in [3]; 68.1% in [4]; 129% in experiment [5]; 94.9% in [6]. Further, the growth in [7] is 83.3%; in experiment [8] it was 126%; in experiment [9] it was 98.8%; in experiment [10], 99.4%; in experiment [11], 90.9%; in experiment [12], 95.9%. For the same compound, the growth in experiment [13] was 106%; in experiment [14] it was 108%; in experiment [15], 99.9%; in experiment [16], 97.6%; in [17], 73.9%; in experiment [18] it was 98%. Further, the values for the growth in experiment [19] and in experiment [20] were 102% and 98.3%, respectively.
Regarding `COc1cc(NC(=O)CSc2nnc(-c3ccc(-c4nc5ccc(Cl)cc5[nH]4)cc3)o2)cc(OC)c1OC`, the growth is 40.3% in experiment [1]; 81.1% in [2]; 46.6% in experiment [3]; 64% in experiment [4]; 93.9% in experiment [5]; 74.9% in experiment [6]. In addition, the growth was 68.3% in experiment [7]; 137% in experiment [8]; 15% in experiment [9]; 34.2% in [10]; 35.7% in experiment [11]; 25% in experiment [12]. Further, the growth was 62.6% in [13]; 71.4% in experiment [14]; 64.8% in experiment [15]; 109% in [16]; 52.7% in [17]; 21.7% in experiment [18]. The growth is 53.3% in experiment [19] and 63.6% in [20].
Consider `COc1cccc(NC(=O)c2ccc(NC(=O)CCl)s2)c1`, for which the growth in experiment [1] was 79.6%; in [2], 95%; in experiment [3], -14.4% (active); in experiment [4], 62.1%; in experiment [5], 54.8%; in [6], 66.4%. Besides, the growth in [7] was 53.8%; in [8] it was 108%; in experiment [9] it was 1.03% (active); in experiment [10] it was -7.31% (active); in experiment [11], -0.752% (active); in experiment [12] it was -22.9% (active). In addition, the growth in [13] was 10.2%; in experiment [14], 47.3%; in experiment [15], 94.6%; in [16], -1.99% (active); in experiment [17], -13.4% (active); in experiment [18], 35.8%. Further, the growth was 65.9% in experiment [19] and 22.5% in experiment [20].
As to `CCCN(CCC)S(=O)(=O)c1ccc(C(=O)O)cc1.CCCN(CCC)S(=O)(=O)c1ccc(C(=O)O)cc1.[Cl][Pt+2][Cl].[NH2-].[NH2-]`, the growth in experiment [1] is -31.6% (active); in experiment [2] it was 44.8%; in [3], 12.4%; in [4], 98.4%; in experiment [5], 109%; in experiment [6] it was 13.4%. Moreover, the growth was 32.4% in experiment [7]; 91.5% in [8]; 50.4% in experiment [9]; -2.08% (active) in [10]; 3.39% (active) in [11]; 12.3% in experiment [12]. Further, the growth in experiment [13] is 39.7%; in experiment [14], 24.5%; in [15] it was 35.4%; in experiment [16], 18.8%; in experiment [17] it was 7.54% (active); in [18], 0.454% (active). Besides, the growth in experiment [19] is 80.8%; in [20], 101%.
In the case of `O=C(CSc1nnc(-c2ccc(-c3nc4ccccc4[nH]3)cc2)o1)Nc1ccc(Br)cc1`, the growth in [1] is 41.4%; in experiment [2], 27.1%; in [3], 21.9%; in experiment [4], 63.2%; in [5] it was 56.7%; in experiment [6], -60.9% (active). Also, the growth was 25.2% in experiment [7]; 109% in experiment [8]; 23% in experiment [9]; 4.27% (active) in [10]; 5.23% (active) in [11]; 7.82% (active) in experiment [12]. The growth is 4.46% (active) in experiment [13]; 44.7% in experiment [14]; 54.3% in experiment [15]; 79% in experiment [16]; 35.8% in experiment [17]; 34.2% in experiment [18]. Moreover, the growth in experiment [19] is 57.2%; in experiment [20], 21.5%.
Turning to `O=C(N/N=C/c1ccc(Cl)o1)c1[nH]c2ccc(Br)cc2c1-c1ccccc1`, the growth was 12.3% in experiment [1]; 12% in [2]; -60.9% (active) in experiment [3]; -34.5% (active) in [4]; -11.7% (active) in experiment [5]; -46% (active) in experiment [6]. Besides, the growth in experiment [7] is -0.252% (active); in experiment [8], -25.6% (active); in experiment [9], -2.11% (active); in experiment [10] it was 3.03% (active); in [11] it was 7.2% (active); in [12] it was 1.15% (active). In addition, the growth in experiment [13] is -56.7% (active); in experiment [14], -24.9% (active); in [15] it was -22.3% (active); in experiment [16] it was 4.66% (active); in experiment [17], 5.37% (active); in experiment [18] it was -11.3% (active). In addition, the values for the growth in experiment [19] and in experiment [20] were 3.22% (active) and -79% (active), respectively.
In the case of `Nc1nc2cc(-c3ccc4ncnc(NCc5ccccc5)c4c3)ccc2o1`, the growth was 42.2% in [1]; 0.598% (active) in experiment [2]; -33.7% (active) in experiment [3]; -73.4% (active) in [4]; -28.5% (active) in experiment [5]; -62.4% (active) in experiment [6]. For the same compound, the growth in experiment [7] is -24.9% (active); in experiment [8], 41.6%; in experiment [9], 29.6%; in experiment [10], -20.1% (active); in experiment [11], -44.9% (active); in experiment [12], 10.6%. The growth in [13] is 2.26% (active); in experiment [14], 22.1%; in [15] it was -75.2% (active); in [16] it was -5.93% (active); in experiment [17], -68.5% (active); in experiment [18], -31.5% (active). The growth in [19] is -34.8% (active); in experiment [20] it was 2.3% (active).
